According to PubChem BioAssay (NCATS):
Inconclusive results are not listed. Activity calls are given as the source filed them. Calls follow the shape of the dose curve; as a rule, active = well fitted inhibition curve with a large enough effect; inconclusive = small, poorly fitted or top-dose-only effect; inactive = flat fitted curve, though single readings scatter.

Key:
Assay in all cases: Cytotoxic Profiling of Annotated Libraries Using Quantitative High-Throughput Screening (AID 1296008); also: nearly all actives have a fitted effect of over 60% in size
Conditions in all cases: Five cell lines viability, CellTiter-Glo ATP luminescence, 48-72 h; max response: stronger effect = lower value
[1] = tested on: CRL-7250
Summary of the method: (§1)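 Compounds were pin-transferred onto cells and incubated 48 or 72 hr at 37 degree Celsius, 95% humidity. CellTiter-Glo was added, plates sat 10 min at room temperature, then ATP-coupled luminescence was imaged as the viability read-out.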

[2] = tested on: HEK293
Summary of the method: as §1

[3] = tested on: HaCat
Summary of the method: as §1

[4] = tested on: KB-3-1
Summary of the method: as §1

[5] = tested on: NIH3T3
Summary of the method: as §1

Measured: max response
% is scaled to controls: 0 for no effect and ±100 for the full control effect.

C/C=C(\C)C(=O)O[C@H]1[C@@H](O[C@]2(COC(=O)CC(C)C)O[C@H](COC(=O)C(C)CC)[C@@H](OC(C)=O)[C@@H]2O)O[C@H](COC(C)=O)[C@@H](O)[C@@H]1O (stereo not given in full)
inactive: [1] 0.451% | [2] 2.82% | [3] 1.55% | [4] 6.8% | [5] -0.857%

COC(=O)C1=COC(O[C@@H]2O[C@H](CO)[C@@H](O)[C@H](O)[C@H]2O)[C@H]2[C@@H]1[C@H](OC(=O)CCc1ccc(O)cc1)C[C@]2(C)O (stereo not given in full)
inactive: [1] | [2] 0.992% | [3] -1.18% | [4] -2.46% | [5] 2.76%

CC1=C(C)C(=O)OC(C(C)C2CCC3C4CC=C5CC(OC6OC(COC7OC(CO)C(O)C(O)C7O)C(O)C(O)C6O)CC(O)C5(C)C4CCC23C)C1 (stereo not given)
inactive: [1] -1.46% | [2] -1.67% | [3] -17.7% | [4] 8.05% | [5] 3.09%

O=C1NC(Cc2ccccc2)C(=O)N2CCCC12 (stereo not given)
inactive: [1] | [2] -1.73% | [3] 2.36% | [4] 9.71% | [5] -0.863%

Cc1cc(O)cc(O[C@@H]2O[C@H](CO)[C@@H](O)[C@H](O)[C@H]2O)c1
inactive: [1] | [2] 0.562% | [3] -10.5% | [4] 4.47% | [5] -8.17%

O=C(Nc1ccc(S(=O)(=O)Nc2ccccc2Cl)c(Cl)c1)c1ccccn1
inactive: [1] 0.561% | [2] -10.8% | [3] -15.8% | [4] -5.44% | [5] -3.89%

C=C(C(=O)O)[C@@H]1CC[C@@]2(C)CC[C@H](O)[C@@]2(C(C)=O)C1
inactive: [1] | [2] -2.38% | [3] -0.694% | [4] 2.3% | [5] -3.95%

COC(=O)C1=COC(OC2OC(CO)C(O)C(O)C2O)C2C1C=CC2(O)CO (stereo not given)
inactive: [1] | [2] -11.3% | [3] -21.5% | [4] | [5] 3.54%

C[C@@]12CC[C@@H]3[C@@](CC[C@H]4[C@@]3(C)CCC[C@@]4(C)C(=O)O)(CC1=O)C2
inactive: [1] -4.96% | [2] -6.36% | [3] | [4] 1.35% | [5] -5.17%

C[C@@H]1O[C@@H](OC[C@H]2O[C@@H](OC(CCCCc3ccc(O)cc3)CCc3ccc(O)cc3)[C@H](O)[C@@H](O)[C@@H]2O)[C@H](O)[C@H](O)[C@H]1O (stereo not given in full)
inactive: [1] 3.8% | [2] 1.77% | [3] -5.01% | [4] | [5] -4.82%

C=C(C(=O)O)[C@H]1C[C@]2(C)[C@@H](O)CC[C@]23O[C@H]1C[C@@H]3C
inactive: [1] -8.76% | [2] -6.98% | [3] | [4] | [5] -13.7%

C=CC(C)(O)CC[C@H]1C(=C)CCC2[C@](C)(C(=O)O)CCC[C@@]21C (stereo not given in full)
inactive: [1] 2.31% | [2] -3.52% | [3] -5.99% | [4] 0.39% | [5] 2.59%

CC(=O)/C=C/[C@H]1[C@](C)(O)[C@@H](O)[C@H](OC(C)=O)C2C(C)(C)CCC[C@@]21C (stereo not given in full)
inactive: [1] 4.5% | [2] -3.84% | [3] -21.7% | [4] | [5] -10.6%

Cc1ccccc1C#Cc1ccc(CCC(=O)O)cc1
inactive: [1] -3.17% | [2] -13.9% | [3] -15.6% | [4] -11.6% | [5] -10.2%

C=C1C[C@]23C[C@H]1[C@@H](O)C[C@H]2[C@@]12C=C[C@H](O)[C@@](C)(C(=O)O1)[C@H]2[C@@H]3C(=O)O
inactive: [1] 0.0204% | [2] -1.36% | [3] -32.5% | [4] -2.31% | [5] 0.227%

C/C=C1\[C@H](O[C@@H]2O[C@H](CO)[C@@H](O)[C@H](O)[C@H]2O)OC=C(C(=O)OC)[C@H]1CC(=O)O
inactive: [1] -9.39% | [2] 3.99% | [3] -13.1% | [4] -0.621% | [5] -1.8%

C[C@@H]1CC[C@]2(C(=O)O[C@@H]3O[C@H](CO)[C@@H](O)[C@H](O)[C@H]3O)CC[C@]3(C)C(=CCC4[C@@]5(C)C[C@@H](O)[C@H](O)[C@@](C)(C(=O)O[C@H]6[C@H](O)C[C@@]7(C)C(CC[C@]8(C)C7CC=C7[C@H]9[C@](C(=O)O[C@@H]%10O[C@H](CO)[C@@H](O)[C@H](O)[C@H]%10O)(CC[C@@H](C)[C@@]9(C)O)CC[C@]78C)[C@@]6(CO)C(=O)O)C5CC[C@]43C)[C@@H]2[C@]1(C)O (stereo not given in full)
inactive: [1] | [2] -9.28% | [3] -16.1% | [4] | [5] 4.48%
